# Reference: the supplement of paper PMC10646978
# ± gives the standard deviation.
# Columns and labels:
# Conditions in all cases: modulator concentration 10 µM
# [1] = tested on: RAW-Dual (murine macrophage reporter line); test: NF-kB reporter (SEAP) activity fold change vs agonist alone; higher = enhanced NF-kB activity
# In short: (§1)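 RAW-Dual murine macrophage reporter cells were plated at 50 000 per well in 384-well plates, pin-transferred compound to 10 μM final, and pre-incubated for 1 hour at 37 °C before a PRR agonist was added and the cells incubated overnight. NF-κB activity was read from supernatant SEAP with QUANTI-Blue at 620 nm absorbance, and IRF activity from Lucia luciferase with QUANTI-Luc by luminescence. Each signal was expressed as fold change by dividing by the mean agonist-only control on the same plate. Two replicate plates were averaged, with errors obtained by propagation.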
# [2] = tested on: RAW-Dual (murine macrophage reporter line); test: IRF reporter (Lucia luciferase) activity fold change vs agonist alone; higher = enhanced IRF activity
# In short: as §1
# [3] = tested on: RAW-Dual (murine macrophage reporter line); test: viability score (confluency relative to resting cells, overnight) (fraction); higher = more viable, active = viable (0.7 or more)
# In short: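 Two confluency masks, generated with IncuCyte software over all imaged wells, were applied to IncuCyte images of RAW-Dual macrophages. The cells, in 384-well plates, had been exposed overnight to 10 μM final compound. The viability score is confluency as a fraction of resting cells, and a compound met the cutoff only with both masks above 70% of resting cells.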
# [4] = agonist: CpG ODN 1826 0.5 ug/mL
SMILES,"NF-kB reporter [1, 4]",NF-kB reporter ([1]; agonist: LPS 0.1 ug/mL),NF-kB reporter ([1]; agonist: MPLA […]),IRF reporter ([2]; agonist: 3'3'-cGAMP 10 ug/mL),IRF reporter ([2]; agonist: LPS 0.1 ug/mL),IRF reporter ([2]; agonist: MPLA […]),viability score [3]
O=C(NN=Cc1ccc(O)c(O)c1)c1cc2ccccc2cc1O,0.35 ± 0.03,0.729 ± 0.075,0.589 ± 0.038,0.229 ± 0.017,0.909 ± 0.072,0.794 ± 0.18,0.997 (active)
NC(=O)C1CCCc2c1[nH]c1ccc(Cl)cc21 (centres undefined),1.07 ± 0.15,1.1 ± 0.14,0.878 ± 0.05,0.959 ± 0.044,1.19 ± 0.25,1.24 ± 0.098,0.959 (active)
O=C(Nc1cc(C(F)(F)F)cc(C(F)(F)F)c1)c1ccco1,0.816 ± 0.11,1.07 ± 0.061,1.02 ± 0.072,0.715 ± 0.019,1.07 ± 0.23,0.89 ± 0.15,1.01 (active)
CCOC(=O)C1=C(C)NC(=Cc2ccccc2[N+](=O)[O-])C1=O,1.66 ± 0.13,0.864 ± 0.2,0.872 ± 0.13,0.275 ± 0.024,0.0881 ± 0.019,0.064 ± 0.016,0.755 (active)
Cc1ccc(OCCCOc2cccc3cccnc23)c(Br)c1,0.998 ± 0.071,1.01 ± 0.078,1.01 ± 0.027,0.829 ± 0.053,0.935 ± 0.13,0.981 ± 0.21,0.998 (active)
CC(C)(C)C1CCc2c(sc(NC(=O)c3ccc(Cl)cc3)c2C(N)=O)C1 (centres undefined),1.02 ± 0.086,1.05 ± 0.093,0.91 ± 0.081,0.961 ± 0.043,1.55 ± 0.23,1.16 ± 0.089,1.01 (active)
CC(=O)Oc1cc(C(F)(F)F)ccc1C(=O)O,0.977 ± 0.13,1.05 ± 0.19,0.91 ± 0.053,0.976 ± 0.03,1.32 ± 0.32,1.21 ± 0.23,1 (active)
COC1CCN(c2ccc(C(=O)N3CC(n4cc(COc5ccccc5)nn4)C3)cc2)C1 (centres undefined),1.17 ± 0.099,1.13 ± 0.1,0.959 ± 0.053,0.758 ± 0.043,1.12 ± 0.076,1.08 ± 0.24,0.922 (active)
Cc1ccc(OCC(O)CN2CCCCC2)c(C)c1.Cl (centres undefined),0.868 ± 0.15,1.05 ± 0.12,1.01 ± 0.15,0.857 ± 0.056,1.21 ± 0.12,1.28 ± 0.2,0.809 (active)
Nc1ncnc2c1ncn2C1OC(COP(=O)(O)O)C(O)C1O (centres undefined),1.9 ± 0.51,1.3 ± 0.089,1.55 ± 0.11,1.44 ± 0.052,1.19 ± 0.13,1.19 ± 0.14,0.97 (active)
COC(=O)C(CCSC)NC(=O)c1cc(OC)c(OC)c(OC)c1 (centres undefined),1.08 ± 0.18,1.09 ± 0.096,1.1 ± 0.14,1.02 ± 0.031,0.923 ± 0.089,1.07 ± 0.12,0.712 (active)
CCC(C)n1ncn(-c2ccc(N3CCN(c4ccc(OC[C@H]5CO[C@](Cn6cncn6)(c6ccc(Cl)cc6Cl)O5)cc4)CC3)cc2)c1=O (some centres undefined),1.57 ± 0.47,1.04 ± 0.057,1.1 ± 0.089,0.921 ± 0.044,1.2 ± 0.14,1.32 ± 0.13,0.994 (active)
Cc1ccc(CC(=O)N2CCNC(=O)C2(C)C)cc1C,1.08 ± 0.11,1.07 ± 0.1,0.989 ± 0.031,0.865 ± 0.042,0.941 ± 0.044,0.87 ± 0.085,0.999 (active)
CCCCCOC(=O)CSc1nnc(-c2ccc(Cl)cc2Cl)o1,0.957 ± 0.076,0.981 ± 0.083,0.99 ± 0.048,1.07 ± 0.23,1.04 ± 0.051,1.02 ± 0.14,1 (active)
CCOC(=O)[C@H](CCc1ccccc1)N[C@H]1CCc2ccccc2N(CC(=O)O)C1=O [Prestw-1129],1.13 ± 0.097,0.978 ± 0.079,0.941 ± 0.06,1.02 ± 0.045,1 ± 0.047,0.879 ± 0.087,0.994 (active)
O=C(Cn1ccnc1[N+](=O)[O-])NCCO [Prestw-649],1.09 ± 0.081,1.01 ± 0.12,1.05 ± 0.03,1.09 ± 0.16,0.982 ± 0.11,0.994 ± 0.15,1 (active)
O=C(NC(=S)Nc1ccc2[nH]c(=O)[nH]c2c1)c1ccc(Cl)cc1,0.958 ± 0.082,1.13 ± 0.075,0.95 ± 0.042,0.94 ± 0.17,1.03 ± 0.043,0.994 ± 0.22,1 (active)
C#CCCCCCCCCCCCC(O)CC(O)COC(C)=O (centres undefined),1.1 ± 0.34,1.06 ± 0.055,1.13 ± 0.083,0.832 ± 0.11,1.17 ± 0.19,1.41 ± 0.19,1 (active)
COc1ccc(C2(C#N)CCC(C(=O)O)CC2)cc1OC1CCCC1 (centres undefined),1.37 ± 0.11,1.16 ± 0.085,1.37 ± 0.16,1.05 ± 0.048,1.25 ± 0.083,1.38 ± 0.12,1.02 (active)
O=C(c1ccc(Cl)cc1)N(c1ccccc1)C1C=CS(=O)(=O)C1 (centres undefined),0.99 ± 0.056,0.83 ± 0.051,0.823 ± 0.049,0.814 ± 0.031,1.1 ± 0.14,1.08 ± 0.2,0.981 (active)
NC(=O)CC[C@H](N)C(=O)O,0.931 ± 0.076,0.998 ± 0.096,0.982 ± 0.023,0.949 ± 0.082,0.998 ± 0.039,1.04 ± 0.11,1.01 (active)
Cc1ccc(Nc2ccc(NC(=O)C(C)C)cc2)nn1,0.988 ± 0.042,0.993 ± 0.082,1.11 ± 0.07,1.05 ± 0.048,1.2 ± 0.26,1.29 ± 0.44,0.981 (active)
CC(C)(C)c1cc(NCc2ccccn2)n2ncc(-c3ccc(Cl)cc3)c2n1,0.256 ± 0.019,0.477 ± 0.032,0.79 ± 0.025,0.296 ± 0.028,0.962 ± 0.12,3.1 ± 0.86,0.978 (active)
O=C(CSC1CCCCC1)Nc1cc(C(F)(F)F)ccc1Cl,0.516 ± 0.045,1.38 ± 0.11,1.39 ± 0.063,1.45 ± 0.14,2.2 ± 0.16,1.47 ± 0.43,1.01 (active)
NC(=O)N1CCC(CC(=O)N2CCC([C@H]3c4ncc(Br)cc4CCc4cc(Cl)cc(Br)c43)CC2)CC1,0.342 ± 0.047,0.434 ± 0.12,0.615 ± 0.19,0.325 ± 0.012,0.889 ± 0.23,1.2 ± 0.17,0.0582 (inactive)
CC#C[C@]1(O)CC[C@H]2[C@@H]3CCC4=CC(=O)CCC4=C3[C@@H](c3ccc(N(C)C)cc3)C[C@@]21C,0.955 ± 0.093,0.722 ± 0.15,1.39 ± 0.15,0.863 ± 0.048,0.868 ± 0.033,1.05 ± 0.31,1 (active)
CC12CCC3c4ccc(O)cc4CCC3C1CCC2OC(=O)CCC1CCCC1 (centres undefined),1.02 ± 0.093,0.997 ± 0.09,0.867 ± 0.082,0.969 ± 0.03,1.15 ± 0.15,1.21 ± 0.14,0.98 (active)
